# In PubChem BioAssay:
# Results filed as inconclusive are left out. The source made the active and inactive calls. Unless noted, the limit is not given here; nearly all actives have AC50 up to about 30 µM.
# Legend:
# [1] = growth inhibition of DIPG glioma cells, dose response, cell-based, SU-DIPG-XIII, MIPE4.0, CellTiter-Glo, qHTS (AID 1347061; cut-off not given, nearly all actives have AC50 up to about 37 µM;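 also: cells exposed to compound for 48 hours before readout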); settings: SU-DIPG-XIII viability, CellTiter-Glo ATP luminescence
# [2] = growth inhibition of DIPG glioma cells, dose response, cell-based, JHH-DIPG-1, MIPE4.0, CellTiter-Glo, qHTS (AID 1347062; cut-off not given, nearly all actives have AC50 up to about 27 µM;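 as to AC50: cells exposed to compound for two days before readout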); settings: JHH-DIPG-1 viability, CellTiter-Glo ATP luminescence
# [3] = growth inhibition of DIPG glioma cells, dose response, cell-based, SU-DIPG-IV, MIPE4.0, CellTiter-Glo, qHTS (AID 1347063); settings: SU-DIPG-IV viability, CellTiter-Glo ATP luminescence;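 also: compound exposure lasted 48 hours before the viability readout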
# [4] = SU-DIPG-XXV glioma cell viability, MIPE5.0 library, qHTS (AID 1347068; cut-off not given, nearly all actives have IC50 up to about 30 µM)
# [5] = SU-DIPG-VI glioma cell viability, MIPE4.0 library, CellTiter-Glo luminescence, qHTS (AID 1347066); settings: CellTiter-Glo ATP luminescence;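 also: cells exposed to compound for 48 hours before readout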
# [6] = sensitizers of A549 cells to miR-34 induction, primary screen, imaging, A549 dox-inducible miR-34, nuclei and caspase counts (AID 1347080;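 active = compounds whose cell count with miR-34 switched on is under 0.7 times the count with it off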); settings: A549 miR-34 inducible, Hoechst nuclei count, 48 h
# [7] = survival rescue of mitochondrial mutant cells in low glucose, primary screen, MELAS cybrids, Rieske KO mouse fibroblasts, CellTiter-Glo (AID 1508586;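 active = mean z-score across replicates of 1.96 or higher in either the MELAS or the Rieske mutant cell line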;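 also: z relative to plate mean and SD of compound and empty wells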)
# [8] = JHH-DIPG-1 glioma cell viability, MIPE5.0 library, CellTiter-Glo luminescence, qHTS (AID 1347067; cut-off not given, nearly all actives have AC50 up to about 26 µM;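 also: cells exposed to compound for 48 hours before readout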); settings: JHH-DIPG-1 glioma viability, CellTiter-Glo ATP luminescence
# [9] = modifiers of HSF1 nuclear foci, imaging, Selleck Cancer Library (AID 1347162; in the data active = plate-normalised HSF1 focus index below about 0.46); settings: human cells, at 10 µM; SSMD: measured here: HSF1 foci SSMD mean; cell count: measured here: cell number; plate-normalised HSF1 focus index: stronger effect = lower value
# [10] = stronger effect = lower value, cell number ratio, induced over uninduced
# [11] = measured here: relative caspase fold change +Dox/-Dox
# [12] = measured here: total cells with miR-34 induction, stronger effect = lower value
# [13] = measured here: total cells without miR-34 induction
# [14] = MELAS cybrid survival, CellTiter-Glo 48 h, stronger effect = higher value
# [15] = Rieske KO mouse fibroblast survival, CellTiter-Glo 72 h
smiles,measurement,setting,value
C=C1/C(=C/C=C2\CCCC3(C)[C@@H]([C@H](C)/C=C/C=C/C(O)(CC)CC)CC[C@@H]23)C[C@@H](O)C[C@@H]1O (stereo partly specified),AC50,[1],18.7 µM (active)
same,AC50,[2],20.9 µM (active)
same,AC50,[3],16.6 µM (active)
same,outcome,[4],inactive
O=C(O)C(O)Cc1ccc(O)c(O)c1 (stereo unspecified),outcome,[1],inactive
same,outcome,[2],inactive
same,outcome,[3],inactive
same,outcome,[5],inactive
same,outcome,[4],inactive
same,fold change,[6]; [10],0.928 (inactive)
same,fold change,[6]; [11],0.6
same,cell count,[6]; [12],9530
same,cell count,[6]; [13],10300
same,z-score,[7]; [14],-0.385 (inactive)
same,z-score,[7]; [15],0.0393
N=C1S/C(=C\c2ccc(-c3ccc4c(c3)C(=O)NC4=O)o2)C(=O)N1c1ccc(Br)cc1,outcome,[1],inactive
same,outcome,[2],inactive
same,outcome,[3],inactive
same,outcome,[5],inactive
same,outcome,[4],inactive
COC(=O)N[C@H](C(=O)N1CCC[C@H]1c1ncc(-c2ccc(-c3ccc(-c4cnc([C@@H]5CCCN5C(=O)[C@@H](NC(=O)OC)C(C)C)[nH]4)cc3)cc2)[nH]1)C(C)C,outcome,[1],inactive
same,outcome,[2],inactive
same,AC50,[3],26.4 µM (active)
same,AC50,[8],23.5 µM (active)
CC(C(C)N1CC(=O)NC(=O)C1)N1CC(=O)NC(=O)C1 (stereo unspecified),outcome,[1],inactive
same,outcome,[2],inactive
same,outcome,[3],inactive
same,outcome,[5],inactive
same,outcome,[8],inactive
same,outcome,[4],inactive
CN(C)c1nc(Cc2ccc(NC(=O)c3ccc(C(F)(F)F)cc3)cc2)nc(N(C)C)c1CC(=O)O,outcome,[1],inactive
same,outcome,[2],inactive
same,outcome,[3],inactive
same,outcome,[5],inactive
C[C@]12C=CC(=O)N[C@@H]1CC[C@@H]1[C@@H]2CC[C@]2(C)[C@@H](C(=O)Nc3cc(C(F)(F)F)ccc3C(F)(F)F)CC[C@@H]12,outcome,[1],inactive
same,outcome,[2],inactive
same,outcome,[3],inactive
Nc1nc2[nH]cc(CCc3ccc(C(=O)N[C@@H](CCC(=O)O)C(=O)O)cc3)c2c(=O)[nH]1,outcome,[1],inactive
same,outcome,[2],inactive
same,outcome,[3],inactive
same,outcome,[5],inactive
same,outcome,[8],inactive
same,outcome,[4],inactive
same,fold change,[6]; [10],1.36 (inactive)
same,fold change,[6]; [11],0.473
same,cell count,[6]; [12],3100
same,cell count,[6]; [13],2280
same,SSMD,[9],-2.05
same,cell count,[9],7280
same,plate-normalised HSF1 focus index,[9],0.87 (inactive)
same,z-score,[7]; [14],-0.725 (inactive)
same,z-score,[7]; [15],-0.391
Cc1nnc(C(C)C)n1C1C[C@H]2CC[C@@H](C1)N2CC[C@H](NC(=O)C1CCC(F)(F)CC1)c1ccccc1 (stereo partly specified),outcome,[1],inactive
same,outcome,[2],inactive
same,outcome,[3],inactive
same,outcome,[5],inactive
C/C=C1\C2C=C(C)CC1(N)c1ccc(=O)[nH]c1C2 (stereo unspecified),outcome,[1],inactive
same,outcome,[2],inactive
same,outcome,[3],inactive
same,outcome,[5],inactive
same,fold change,[6]; [10],1.01 (inactive)
same,fold change,[6]; [11],0.681
same,cell count,[6]; [12],4140
same,cell count,[6]; [13],4110
CC1(C)C(=O)N(CCN2CCC(C(=O)c3ccc(F)cc3)CC2)c2ccccc21,outcome,[1],inactive
same,outcome,[2],inactive
same,outcome,[3],inactive
same,fold change,[6]; [10],0.986 (inactive)
same,fold change,[6]; [11],1.27
same,cell count,[6]; [12],7420
same,cell count,[6]; [13],7530
